Reference: the supplement of paper PMC12669032

What follows are compounds tested on Streptococcus salivarius (assay: growth AUC relative to DMSO control (median of replicates) (fraction); higher = more growth (less inhibition), active = hit call of the paper). Details: 20 µM; 24 h;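 active = AUC reduced over 20% with Padj below 0.05 in at least 2 of 3 replicates; inactive = otherwise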.
How it was run: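 Gut bacterial monocultures were grown anaerobically at 37 °C in mGAM, starting at OD600 0.05, with 20 µM compound (1% DMSO) in round-bottom 96-well plates under pierced gas-permeable seals. OD600 was read hourly for 24 h. Area under the growth curve (minimum OD set to 0) was normalised to the plate median of DMSO controls, or to row and column medians on the industrial chemical plate. The value is the median of three biological replicates grown on separate days.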

Row | Structure (SMILES) | growth AUC
1 | O=C1C=C(N(Cc2ccc(Cl)nc2)CC(F)F)CO1 | 0.979 (inactive)
2 | Cc1ccc(N(SC(F)(Cl)Cl)S(=O)(=O)N(C)C)cc1 | 1.01 (inactive)
3 | Cc1nnc(-c2ccccc2)c(=O)n1N | 1.06 (inactive)
4 | CCC(C)Nc1c([N+](=O)[O-])cc(C(C)(C)C)cc1[N+](=O)[O-] (stereo not drawn) | 1.04 (inactive)
5 | CC(C)(C)[C@@H](O)[C@H](Oc1ccc(Cl)cc1)n1cncn1 | 1.04 (inactive)
6 | COc1cc(OC)nc(NC(=O)[N-]S(=O)(=O)c2ncccc2OCC(F)(F)F)n1.[Na+] | 0.885 (inactive)
7 | COCC(=O)N(c1c(C)cccc1C)[C@H](C)C(=O)OC | 1.02 (inactive)
8 | CCCCN(CC)c1c([N+](=O)[O-])cc(C(F)(F)F)cc1[N+](=O)[O-] | 1.03 (inactive)
9 | Cc1cc(Cl)ccc1OCC(=O)O.O.[Na] | 0.986 (inactive)
10 | O=C(NC(=O)c1c(F)cccc1F)Nc1ccc(Cl)cc1 | 0.992 (inactive)
11 | N#Cc1c[nH]cc1-c1cccc(Cl)c1Cl | 0.929 (inactive)
12 | CNC(=O)Oc1cccc2c1OC(C)(C)C2O (stereo not drawn) | 1.02 (inactive)
13 | O=C(OC1CCCCC1)c1ccccc1C(=O)OC1CCCCC1 | 1 (inactive)
14 | CCN(CC)N=O | 0.964 (inactive)
15 | CS(=O)(=O)c1ccc(C(=O)C2C(=O)CCCC2=O)c([N+](=O)[O-])c1 | 1.03 (inactive)
16 | Nc1cc(Cl)ccc1Cl | 1 (inactive)
17 | COS(=O)(=O)[O-].Cn1c(-c2ccccc2)cc(-c2ccccc2)[n+]1C | 0.97 (inactive)
18 | O=P(OC(CCl)CCl)(OC(CCl)CCl)OC(CCl)CCl | 0.969 (inactive)
19 | CNC(=O)O/N=C(\C)C(C)S(C)=O (stereo not drawn) | 0.96 (inactive)

Row | Structure (SMILES) | growth AUC
20 | CN(C)c1nc(=O)n(C2CCCCC2)c(=O)n1C | 1.01 (inactive)
21 | CC(C)=CC1C(C(=O)OCc2cccc(Oc3ccccc3)c2)C1(C)C (mixture of isomers) | 0.951 (inactive)
22 | Cc1cc(OC(=O)N(C)C)nn1C(=O)N(C)C | 0.971 (inactive)
23 | CC(Oc1ccc(Oc2nc3ccc(Cl)cc3o2)cc1)C(=O)O (racemic) | 0.999 (inactive)
24 | COP(=S)(OC)Oc1ccc(SC)c(C)c1 | 0.965 (inactive)
25 | CCS(=O)(=O)c1cccnc1S(=O)(=O)NC(=O)Nc1nc(OC)cc(OC)n1 | 0.93 (inactive)
26 | O.[Br-].[Br-].c1cc[n+]2c(c1)-c1cccc[n+]1CC2 | 1.01 (inactive)
27 | O=C(O)C(F)(F)C(F)(F)C(F)(F)C(F)(F)C(F)(F)C(F)(F)C(F)(F)C(F)(F)F | 0.998 (inactive)
28 | COP(=O)(OC)Oc1ccc([N+](=O)[O-])cc1 | 1.03 (inactive)
29 | C[N+](C)(C)CCCl.[Cl-] | 1.03 (inactive)
30 | CCOP(=O)(OCC)ON1C(=O)c2cccc3cccc(c23)C1=O | 1.03 (inactive)
31 | CCOP(=O)(OCC)Oc1ccc([N+](=O)[O-])cc1 | 1.01 (inactive)
32 | COP(=S)(OC)Oc1ccc([N+](=O)[O-])c(Cl)c1 | 1.05 (inactive)
33 | N#Cc1sc2c(=O)c3ccccc3c(=O)c=2sc1C#N | 0.908 (inactive)
34 | ClC1=C(Cl)[C@]2(Cl)C3CC=CC3[C@@]1(Cl)C2(Cl)Cl (stereo partly drawn) | 1 (inactive)
35 | Clc1cc(Cl)c(Cl)cc1Cl | 0.935 (inactive)
36 | CCOP(=S)(OCC)SCSCC | 1.02 (inactive)
37 | CCOP(=O)(NC(C)C)Oc1ccc(SC)c(C)c1 (stereo not drawn) | 0.951 (inactive)
38 | CCNc1nc(NCC)nc(SC)n1 | 0.978 (inactive)
